Laboratory results taken from the supplement of paper PMC12339681.

Test system: PBMC-derived induced microglia-like cells (piMGLC)
Test: synaptosome phagocytic index relative to DMSO control (fraction of DMSO); higher = more phagocytosis
Settings: concentration: 10 uM (2 uM for compounds listed in Table S2); pretreatment time: 24 h; assay time: 3 h

Going from CCc1cccc2c3c([nH]c12)C(CC)(CC(=O)O)OCC3 (configuration not stated) [Etodolac] to CCc1cc2c(cc1-c1cnn(CC(=O)N(C)C)c1)C(C)(C)c1[nH]c3cc(C#N)ccc3c1C2=O, the synaptosome phagocytic index falls from 1.01 to 0.394.

Compared with NC(=O)c1ccc(I)c([N+](=O)[O-])c1 [Iniparib], N#Cc1ccc2[nH]cc(CCCCN3CCN(c4ccc5oc(C(N)=O)cc5c4)CC3)c2c1 [Vilazodone] is lower in synaptosome phagocytic index: 0.96 for the first, 0.195 for the second.

Compared with Cc1cnc(-c2cc(N3CCN(C(=O)CCS(C)(=O)=O)CC3)ncc2Cl)c(C)c1, Cc1nc(Nc2ncc(C(=O)Nc3c(C)cccc3Cl)s2)cc(N2CCN(CCO)CC2)n1 [Dasatinib] is lower in synaptosome phagocytic index: 0.665 for the first, 0.243 for the second.

With CC(=O)c1c(C)c2cnc(Nc3ccc(N4CCNCC4)cn3)nc2n(C2CCCC2)c1=O [Palbociclib_(isethionate)] the synaptosome phagocytic index was 0.421.
